From PubChem BioAssay (NCI) come the findings set out here.

A short description of experiment [1]: NCI Yeast Anticancer Drug Screen. Data for the rad50 strain (AID 155).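 Further: 0% = growth of vehicle-only cultures of the same strain.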 Conditions: S. cerevisiae rad50 strain growth inhibition, stronger effect = higher value. In a few lines: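 Yeast carrying a defined DNA repair defect were exposed to test compounds, and growth was compared with vehicle-treated controls to give percent inhibition.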
The nature of experiment [2]: NCI Yeast Anticancer Drug Screen. Data for the mec2-1 strain (AID 157). Conditions: S. cerevisiae mec2-1 strain, stronger effect = higher value. Summed up: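 Using mec2-1 yeast: add compound, measure growth, express inhibition versus vehicle-treated cultures.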
Experiment [3] can be described thus: NCI Yeast Anticancer Drug Screen. Data for the sgs1 mgt1 strain (AID 161).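 Further: 0% = growth of cultures given vehicle only.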 The settings on record: S. cerevisiae sgs1 mgt1 strain, stronger effect = higher value. Summed up: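 This yeast growth screen uses a strain with defined DNA-repair lesions; compound-treated growth is compared with vehicle-treated growth.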
A short description of experiment [4]: NCI Yeast Anticancer Drug Screen. Data for the cln2 rad14 strain (AID 165).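 Further: 0% = growth equal to vehicle treated cultures.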 Conditions: S. cerevisiae cln2 rad14 strain, stronger effect = higher value. In a few lines: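 Yeast strain cln2 rad14, bearing defects in cell cycle control and DNA repair, serves as the test system; values reflect growth inhibition compared with vehicle.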
The nature of experiment [5]: NCI Yeast Anticancer Drug Screen. Data for the bub3 strain (AID 167). Conditions: S. cerevisiae bub3 mutant strain, stronger effect = higher value. Summed up: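 Compounds were applied to a genetically altered yeast strain carrying a cell-cycle control defect. Growth inhibition was scored against vehicle-treated controls.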
A short description of experiment [6]: NCI Yeast Anticancer Drug Screen. Data for the mlh1 rad18 strain (AID 175). Conditions: S. cerevisiae mlh1 rad18 strain growth inhibition, stronger effect = higher value. In a few lines: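 Steps: expose repair-defective yeast to compound; measure growth; express inhibition against vehicle-treated controls.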
[7] abbreviates: at 5.0 µM (retest, dose inferred, filed as 0.5).
The mark [8] stands for this setting: at 50.0 µM (retest, dose inferred, filed as 5.0).

Structures are written as SMILES. This is part of a sample that, as a whole, favours compounds with a hit. Of some 79,000 tested, about 15% had one in any assay. Values without a mark were called inactive. Activity calls are given as the source filed them. No stated cut-off is given here; in the data, active means growth inhibition above about 70%; inactive means the rest.

Turning to `CCC(CC)C(=O)O.[Ag]`, the growth inhibition in experiment [1] (setting [7]) is 99% (active); in experiment [1] (setting [8]), 99% (active); in experiment [1] (at 50.0 µM) it was 99.2% (active); in experiment [2] (setting [7]), 99% (active); in experiment [2] (setting [8]), 99% (active); in experiment [2] (at 50.0 µM), 99.6% (active). Further, the growth inhibition in experiment [3] (setting [7]) is 99% (active); in experiment [3] (setting [8]) it was 99% (active); in experiment [3] (at 50.0 µM), 99.6% (active); in experiment [4] (setting [7]) it was 99% (active); in experiment [4] (setting [8]), 99% (active); in experiment [4] (at 50.0 µM), 99.2% (active). Also, the growth inhibition is 100% (active) in experiment [5] (setting [7]); 99% (active) in experiment [5] (setting [8]); 99.1% (active) in experiment [5] (at 50.0 µM); 99% (active) in experiment [6] (setting [7]); 99% (active) in experiment [6] (setting [8]); 99.2% (active) in experiment [6] (at 50.0 µM).
For the compound `S=C(SSSSC(=S)N1CCCCC1)N1CCCCC1`, the growth inhibition was 45% in experiment [1] (setting [7]); 92% (active) in experiment [1] (setting [8]); 66.8% in experiment [1] (at 50.0 µM); 39% in experiment [2] (setting [7]); 95% (active) in experiment [2] (setting [8]); 19.9% in experiment [2] (at 50.0 µM). In addition, the growth inhibition in experiment [3] (setting [7]) was 39%; in experiment [3] (setting [8]) it was 96% (active); in experiment [3] (at 50.0 µM) it was 43.1%; in experiment [4] (setting [7]), 39%; in experiment [4] (setting [8]), 94% (active); in experiment [4] (at 50.0 µM), 9.35%. Further, the growth inhibition in experiment [5] (setting [7]) is 40%; in experiment [5] (setting [8]), 95% (active); in experiment [5] (at 50.0 µM), 73.5% (active); in experiment [6] (setting [7]), 57%; in experiment [6] (setting [8]) it was 93% (active); in experiment [6] (at 50.0 µM), 81% (active).
`O=[N+]([O-])c1ccc2nc(-c3ccccn3)[nH]c2c1`: the growth inhibition is -2% in experiment [1] (setting [7]); 27% in experiment [1] (setting [8]); 86.3% (active) in experiment [1] (at 50.0 µM); 1% in experiment [2] (setting [7]); 5% in experiment [2] (setting [8]); 87% (active) in experiment [2] (at 50.0 µM). Moreover, the growth inhibition is -13% in experiment [3] (setting [7]); 17% in experiment [3] (setting [8]); 73.6% (active) in experiment [3] (at 50.0 µM); -12% in experiment [4] (setting [7]); -3% in experiment [4] (setting [8]); 77.3% (active) in experiment [4] (at 50.0 µM). The growth inhibition was -25% in experiment [5] (setting [7]); 16% in experiment [5] (setting [8]); 88.6% (active) in experiment [5] (at 50.0 µM); -38% in experiment [6] (setting [7]); 42% in experiment [6] (setting [8]); 88.5% (active) in experiment [6] (at 50.0 µM).
For `CC(C)(Cl)C(Cl)CC/C(CBr)=C(\Cl)CBr` (stereo not drawn), the growth inhibition in experiment [1] (setting [7]) is 10%; in experiment [1] (setting [8]), 99% (active); in experiment [1] (at 50.0 µM), 73.5% (active); in experiment [2] (setting [7]), 17%; in experiment [2] (setting [8]), 99% (active); in experiment [2] (at 50.0 µM), 92.3% (active). Moreover, the growth inhibition was -11% in experiment [3] (setting [7]); 98% (active) in experiment [3] (setting [8]); 92% (active) in experiment [3] (at 50.0 µM); 21% in experiment [4] (setting [7]); 95% (active) in experiment [4] (setting [8]); 90.2% (active) in experiment [4] (at 50.0 µM). Also, the growth inhibition in experiment [5] (setting [7]) is 4%; in experiment [5] (setting [8]), 94% (active); in experiment [5] (at 50.0 µM), 92% (active); in experiment [6] (setting [7]), 11%; in experiment [6] (setting [8]) it was 99% (active); in experiment [6] (at 50.0 µM), 4.4%.
`CSc1ccc(/C=C2\CNC/C(=C\c3ccc(SC)cc3)C2=O)cc1`: the growth inhibition is 12% in experiment [1] (setting [7]); 18% in experiment [1] (setting [8]); 47.4% in experiment [1] (at 50.0 µM); 15% in experiment [2] (setting [7]); 19% in experiment [2] (setting [8]); 55.2% in experiment [2] (at 50.0 µM). In addition, the growth inhibition in experiment [3] (setting [7]) was 26%; in experiment [3] (setting [8]), 32%; in experiment [3] (at 50.0 µM) it was 69.8%; in experiment [4] (setting [7]), 23%; in experiment [4] (setting [8]) it was 29%; in experiment [4] (at 50.0 µM), 46.9%. The growth inhibition is 17% in experiment [5] (setting [7]); 23% in experiment [5] (setting [8]); 35% in experiment [5] (at 50.0 µM); 24% in experiment [6] (setting [7]); 33% in experiment [6] (setting [8]); 71.6% (active) in experiment [6] (at 50.0 µM).
Regarding `C=C1C(C2(C)C(OC(C)=O)CC(=O)OC(C)(COC(C)=O)C2CC(=O)OC)C(OC=O)C(OC(=O)C(O)C(C)CC)C2(C)C(c3ccoc3)CC(=O)C12O` (stereo not drawn), the growth inhibition is -15% in experiment [1] (setting [7]); -28% in experiment [1] (setting [8]); 76.9% (active) in experiment [1] (at 50.0 µM); -5% in experiment [2] (setting [7]); -16% in experiment [2] (setting [8]); 68.7% in experiment [2] (at 50.0 µM). For the same compound, the growth inhibition in experiment [3] (setting [7]) was 4%; in experiment [3] (setting [8]), -32%; in experiment [3] (at 50.0 µM), 57.5%; in experiment [4] (setting [7]) it was -6%; in experiment [4] (setting [8]), 0%; in experiment [4] (at 50.0 µM), 81.5% (active). Also, the growth inhibition is -36% in experiment [5] (setting [7]); -23% in experiment [5] (setting [8]); 79.8% (active) in experiment [5] (at 50.0 µM); -2% in experiment [6] (setting [7]); -53% in experiment [6] (setting [8]); 90% (active) in experiment [6] (at 50.0 µM).
